This is a sample that favours compounds with a hit; in the whole collection about 5.6% have one here.
CtBP-E1A inh = blocks the CtBP interaction with E1A; AlphaScreen GST-E1A/His-CtBP binding, 1536-well; hits give low values; activity change, % (no concentration beside the values); hit rate 0.49% among 340,000; AID 651724; in the data active = activity change below about -65%; inconclusive = mostly about -30% to -63%
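Steps: dispense buffer (Tris pH 8.0, NaCl 300 mM, TCEP 1 mM, BSA, Tween 20); add 5X protein mix (GST-E1A, His-CtBP, 125 nM each); pin 23 nL compound; 2 h at 37 °C, dark; add 5X beads (50 ug/mL); 1 h; read.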
Six1-Eya2 blk = blocks human Six1 binding to Eya2 | Q15475+O00167 | hit rate 0.56% among 360,000 | activity change, % (test concentration not listed) | AlphaScreen GST-Six1/His-Eya2 binding, biochemical; hits give low values | AID 651725; in the data active = activity change below about -65%; inconclusive = mostly about -30% to -63%
Target sequence (O00167 whole entry, looked up): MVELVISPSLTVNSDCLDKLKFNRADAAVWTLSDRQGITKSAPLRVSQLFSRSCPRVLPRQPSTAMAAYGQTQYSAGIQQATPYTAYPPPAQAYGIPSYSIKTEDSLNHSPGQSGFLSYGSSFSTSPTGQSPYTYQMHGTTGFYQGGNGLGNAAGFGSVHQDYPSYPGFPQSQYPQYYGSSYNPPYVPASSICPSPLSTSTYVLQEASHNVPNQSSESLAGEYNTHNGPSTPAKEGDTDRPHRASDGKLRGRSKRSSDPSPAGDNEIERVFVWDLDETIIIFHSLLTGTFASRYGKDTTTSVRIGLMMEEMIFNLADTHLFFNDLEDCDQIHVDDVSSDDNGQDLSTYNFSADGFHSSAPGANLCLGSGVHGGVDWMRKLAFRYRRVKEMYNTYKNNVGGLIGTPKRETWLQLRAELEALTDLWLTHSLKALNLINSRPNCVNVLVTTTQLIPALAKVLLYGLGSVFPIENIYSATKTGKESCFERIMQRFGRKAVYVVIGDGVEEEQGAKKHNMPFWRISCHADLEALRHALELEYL
Target sequence (Q15475 whole entry, looked up): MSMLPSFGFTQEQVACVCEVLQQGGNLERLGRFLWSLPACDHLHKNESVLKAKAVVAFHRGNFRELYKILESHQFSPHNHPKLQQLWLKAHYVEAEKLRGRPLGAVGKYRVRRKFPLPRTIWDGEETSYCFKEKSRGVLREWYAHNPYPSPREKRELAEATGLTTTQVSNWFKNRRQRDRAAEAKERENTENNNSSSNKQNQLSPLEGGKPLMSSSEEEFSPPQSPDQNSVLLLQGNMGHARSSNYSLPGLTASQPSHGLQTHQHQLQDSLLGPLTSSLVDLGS
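AlphaScreen with GST-Six1 and His-Eya2 (5X mix: 250 nM and 500 nM), glutathione donor and nickel acceptor beads; buffer 50 mM Tris pH 8.0, 300 mM NaCl, 1 mM TCEP; 1 h at 37 C in the dark.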
VP16 counter = inhibits Gal4-VP16 luciferase reporter, ROR gamma counter-screen; Potency, µM (highest dose often 53.6 µM), for the others: top-dose activity, negative = inhibition, most hits filed as inhibitors; AID 2546; Drosophila S2 Gal4-VP16 UAS-luciferase, luminescence, 20 h; hit rate 3.5% among 310,000;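 also: Gal4-VP16 expression switched on by copper sulfate through the metallothionein promoter; potency is read from the fitted curve at half-maximal effect; nearly all actives have a fitted effect of over 50% in size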
PKM2 act = activators of human pyruvate kinase M2 | Potency, µM (titrated, usually from 57.5 µM), without a hit: at the highest dose activation, most hits filed as activators | P14618 | purified PKM2, Kinase-Glo ATP luminescence, activation; response scale: 0% is enzyme alone, no compound | AID 1631 | hit rate 0.34% among 260,000; also: potency is read from the fitted curve at half-maximal effect; nearly all actives have a fitted effect of over 55% in size
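Purified hPK-M2 (>95%) run at intermediate activity with 0.1 mM ADP and 0.5 mM PEP in 50 mM imidazole pH 7.2, KCl, MgCl2; 1 h room temperature. ATP formed read by Kinase-Glo luminescence; normalized to uninhibited and no-enzyme controls.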
RORg inh = ROR gamma (mouse) transcription inhibition; Potency, µM (series often up to 53.6 µM), inactives show top-dose activity change, negative = inhibition, actives largely listed as inhibitors; AID 2551; P51450; hit rate 5.4% among 310,000; Drosophila S2 Gal4-RORgamma UAS-luciferase reporter, 20 h; also: potency is read from the fitted curve at half-maximal effect; nearly all actives have a fitted effect of over 60% in size
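In this cell-based reporter format, copper sulfate (700 uM final) drives Gal4–ROR gamma fusion expression from a metallothionein promoter in Drosophila Schneider cells; compounds preincubated 1 hr, reporter read after 20 hr at ambient temperature.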
* marks the source's active call; other numbers are inactive results; ? = inconclusive; / = not tested or not shown; ! = repeats disagree; [ ] = dose if it differs, or a comment. Unless noted, calls follow the shape of the dose curve; as a rule, active = well fitted curve in the direction sought with a large enough effect; inconclusive = small, poorly fitted or top-dose-only effect, or another doubt; inactive = no such curve, though single readings can be large; an effect the other way counts as inactive or inconclusive. % is scaled to controls: 0 for no effect and ±100 for the full control effect.

SMILES | CtBP-E1A inh | Six1-Eya2 blk | VP16 counter | PKM2 act | RORg inh
O=C1CC[C@@]2(O)C3Cc4ccc(O)c5c4C2(CCN3CC2CC2)[C@H]1O5 (some centres not stated) | / | / | 2% | / | 15%[10 µM]
O=C(c1ccccc1)C(CN1CCCC1)c1ccccc1 (configuration not stated) | 2 | 11 | 4.5µM* | 7% | 5.6µM*
CCCCCSc1cc(OC)c(CCN)cc1OC | -29 | ? | ? | -3% | 7.1µM*
CCOC(=O)c1ccc(N=Cc2c(O)n(-c3ccccc3F)c(=S)[nH]c2=O)cc1 | 5 | -6 | 4% | 0% | 28%
Cc1cccc(-n2c(O)c(/C=N/Nc3nc4c(c(=O)n(C)c(=O)n4C)n3C)c(=O)[nH]c2=S)c1 | -73* | -90* | 2% | 2% | -26%
COc1cc2[nH]c(=S)n(-c3ccccc3)c(=O)c2cc1OC | -1 | -12 | -30% | -2% | 4µM*
O=C(Cn1cc(C(=O)c2ccccc2)c2ccccc21)NCc1ccco1 | -6 | -3 | -1% | -4% | 12%
O=C1NC(=O)N(c2ccccc2)C(=O)/C1=C/C=C/c1ccco1 | 3 | -9 | ? | ? | ?
CCn1nc(-c2ccccc2)nc2c(=O)n(C)c(=O)nc1-2 | -26 | -27 | 1.3µM* | 3% | 0.89µM*
CC1(C)C(=O)C=C[C@@]2(C)C1=C(O)C(=O)[C@@]1(C)C2CC[C@@]2(C)C(c3ccoc3)C[C@H]3O[C@@]321 (some centres not stated) | / | / | 10µM* | / | 8.9µM*
CC1O[C@@H](O[C@@H]2C(O)C[C@H](O[C@@H]3C(O)C[C@@H](OC4CC[C@@]5(C)C6CC[C@]7(C)C(C8=CC(=O)OC8)CC[C@@]7(O)C6CC[C@@H]5C4)OC3C)OC2C)CC(O)[C@H]1O (some centres not stated) | / | / | 3% | / | 3.2µM*
Nc1ccc([N+](=O)[O-])cc1O | / | / | ? | / | 23%
O=C(NC1CCCCC1)c1cn(CCN2CCOCC2)c2cc(Cl)ccc2c1=O | / | / | -8% | / | -10%
C=CC=O | / | / | -22% | / | -5%
C=C1C(=O)O[C@@H]2C[C@@H](C)[C@@H]3C4OC4C(=O)[C@@]3(C)[C@@H](O)[C@H]12 (some centres not stated) | -9 | -10 | 4µM* | 0% | 2.8µM*
CC(C)CNC(=O)c1c(N)n(Cc2ccc3c(c2)OCO3)c2nc3ccccc3nc12 | 54 | 43 | 7.1µM* | 4% | ?
CNC(=O)Oc1cccc(-c2cn3cc(Cl)ccc3n2)c1 | -19 | -13 | 5µM* | -55% | -40%
N#CC(Br)Br | 1 | -4 | 1% | / | 2.5µM*
N#CC(O)c1ccccc1 (configuration not stated) | / | / | -6% | / | 17%
Cc1cccc(-n2c(O)c(/C=N/NC(=O)c3ccncc3)c(=O)[nH]c2=O)c1 | -26 | ? | -10% | -5% | 35µM*
CC1(C)C(O)CC(O)[C@]2(C)C1CC(O)[C@]1(C)C2CC[C@@]2(C)C(c3ccoc3)OC(=O)C3O[C@]312 (some centres not stated) | / | / | 6% | / | 35%
Cc1nn(CCc2n[nH]c(=S)n2-c2cccc(Cl)c2)c(C)c1[N+](=O)[O-] | 4 | 0 | -22% | -9% | ?
COc1ccc2[nH]c3c(c2c1)CCN=C3C | ? | -70* | -18%[17 µM] | / | -28%[16.9 µM]
C/C(=N\NC(=O)c1ccccc1O)c1c(O)n(Cc2ccccc2)c(=O)[nH]c1=O | 1 | -22 | -16% | -2% | 16µM*
O=C(N/N=C\c1ccc(COc2ccc([N+](=O)[O-])cc2)o1)c1cccc(Cl)c1 | -9 | -20 | 2.5µM* | 6% | 1.8µM*
SMILES | CtBP-E1A inh | Six1-Eya2 blk | VP16 counter | PKM2 act | RORg inh
Cc1cc(C)nc(N/N=C/C2=C(O)CC(c3ccccc3)CC2=O)n1 (configuration not stated) | / | / | -19% | -6% | ?
Cn1c(=O)c2c(nc(N/N=C/c3c(O)n(C4CCCCC4)c(=S)[nH]c3=O)n2C)n(C)c1=O | ? | -81* | -2% | 1% | ?
CCOC(=O)[C@]1(C#N)[C@@H]2C=CC(C(C)=O)=CN2[C@@H](C(N)=O)[C@@H]1c1ccsc1 | 6 | -11 | 20µM* | 9% | 29%
CN1C[C@H](CNC(=O)OCc2ccccc2)C[C@@H]2c3cccc4c3c(cn4C)C[C@H]21 | ? | -8 | -1% | 19% | 22µM*!
Oc1c(Cl)cccc1Cl | / | / | 6% | / | -2%
COC1=CC(=O)O[C@H](/C=C/c2ccc3c(c2)OCO3)C1 | / | / | -13% | / | 2%
CN(C(=O)Cc1ccc(Cl)c(Cl)c1)[C@H](CN1CCCC1)c1cccc(N=C=S)c1 | / | / | ? | / | 32µM*
C[C@@H]1C[C@@H]2[C@H]([C@H]3C=C(COC(=O)c4ccccc4)[C@@H](O)[C@]4(O)[C@@H](O)C(OC(=O)c5ccccc5)=C[C@@]14C3=O)C2(C)C | / | / | -19% | / | 3%
CCCCCOC(=O)c1ccccc1C(=O)OCCCCC | / | / | -5% | / | 20%
O=C(N/N=C/c1c(O)n(CCC2=CCCCC2)c(=O)[nH]c1=O)c1ccccc1 | ? | ? | ? | -4% | 11µM*
c1cc2c(cc1C1OC[C@@H]3C(c4ccc5c(c4)OCO5)OCC13)OCO2 (some centres not stated) | / | / | -8% | / | 44%
Nc1ccccc1N=Cc1c(O)n(CCC2=CCCCC2)c(=O)[nH]c1=O | -9 | -3 | 8% | 3% | 55%
OCCNc1c2c(nc3ccccc13)CCCC2 | 0 | -3 | 1% | -2% | -3%
CC(Cl)(Cl)Cl | / | / | 1% | / | 0%
O=C(O)c1ccc(-c2ccc3cc(C45CC6CC(CC(C6)C4)C5)c(O)cc3c2)cc1 | / | / | 11µM* | / | ?
Cc1ccccc1-n1c(O)c(/C=N/Nc2nc3c(c(=O)n(C)c(=O)n3C)n2C)c(=O)[nH]c1=S | -78* | -68* | -7% | -3% | -6%
CCC(=NCc1ccc(F)cc1)c1c(O)n(C)c(=O)n(C)c1=O | 0 | -3 | 22µM* | -3% | 24%
Cc1ccccc1-n1c(O)c(/C=N/NC(=O)c2ccccc2O)c(=O)[nH]c1=S | -101* | -92* | -1% | -3% | ?
Cn1c(O)c(C=NC2CCCCC2)c(=O)[nH]c1=S | 4 | -8 | -11% | 1% | 0%
COCCCNC(=O)c1c(N)n(Cc2ccco2)c2nc3ccccc3nc12 | 6 | 7 | -16% | 25µM* | ?
O=[N+]([O-])c1ccccc1-c1ccccc1 | / | / | -21% | / | 10%
O=C(N/N=C/c1cccc([N+](=O)[O-])c1)c1cnccn1 | -4 | -14 | -6% | 2% | ?
CC[C@@H](CO)NC(=O)[C@@H]1C=C2c3cccc4c3c(cn4C)C[C@H]2N(C)C1 | -8 | -5 | ? | 2% | 18µM*!
CC(C)=CCCN1CCC(NC(=O)C(O)(c2ccccc2)C2CCCC2)CC1 (configuration not stated) | / | / | -7% | / | 10%
COc1cccc(/C=N/NC(=O)c2c(C)nc3ccc(Br)cn23)c1 | 13 | 1 | ? | -1% | 14µM*
SMILES | CtBP-E1A inh | Six1-Eya2 blk | VP16 counter | PKM2 act | RORg inh
COc1ccc(-c2nc3ccccc3c(=O)n2-c2ccc(OC)cc2)cc1 | 0 | -7 | 7% | 1% | 4%
CCCCC(=O)N/N=C/c1c(O)n(CC)c(=S)[nH]c1=O | 0 | -78* | ? | -4% | 11µM*
CC(=O)C1CCC2C3CCC4CC(C)(O)CCC4(C)C3CCC12C (configuration not stated) | / | / | -5% | / | -33%
CC1(C)[C@H](C(=O)O[C@H](C#N)c2cccc(Oc3ccccc3)c2)[C@@H]1C=C(Br)Br | / | / | 5% | / | 9%
CN1C(=O)NC(=O)/C(=C\C=C\c2ccccc2[N+](=O)[O-])C1=O | -18 | -3 | ? | 3% | 10µM*
Cc1ccc(-n2c(O)c(/C=N/Nc3ccccc3)c(=O)[nH]c2=O)cc1C | 0 | -11 | 6% | 8% | -7%

Screening data as filed in PubChem.
